Experimental data reported in PubChem BioAssay (NCI).
This is part of a sample that, as a whole, favours compounds with a hit. Of some 83,000 tested, about 20% had one in any assay.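 For each line, cells grew in 96-well plates with the test compound present at a single concentration for 48 hours.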 Unmarked numbers belong to inactive results. Calls of active or inactive are those of the source. The calls were made as follows: active = growth percent below 10; inactive = the rest.

The compounds below were run on HOP-92 NSCLC (assay: NCI-60 one-dose screen, 48 h (100 = growth as untreated, 0 = no growth, -100 = all killed)). Conditions: 10 µM unless noted.

**Q.** With `Nc1ccc(CCCCc2ccccc2)c(Cl)c1` as the compound, how does the growth read?
**A.** 53.1%

**Q.** With `Nc1ccc(S(=O)(=O)Nc2ccsc2-c2nc(-c3ccccc3)no2)cc1` as the compound, how does the growth read?
**A.** 62.2%

**Q.** `C=C(CNCCc1ccc(O)cc1)[C@@H]1CC[C@]2(COC3CCCCO3)CC[C@]3(C)[C@H](CC[C@@H]4[C@@]5(C)CCC(NCCO)C(C)(C)[C@@H]5CC[C@]43C)[C@@H]12` (some centres undefined) was tested. Which growth did it give?
**A.** -80.8% (active)

**Q.** `OC(COc1cccc2ccccc12)CN1CCN(c2ccccc2)CC1` (centres undefined) was tested. Which growth did it give?
**A.** 77.6%

**Q.** With `Cc1[nH]c(-c2nc3ccccc3[nH]2)c(C)c1C(=O)N1CCc2sccc2C1` as the compound, how does the growth read?
**A.** 81.6%

**Q.** Which growth does the source give for `CC(C)n1nc(C#Cc2cccc(NC(=O)c3cccc(C(F)(F)F)c3)c2)c2c(N)ncnc21` here?
**A.** -33.7% (active)

**Q.** `Cc1cc(NS(=O)(=O)c2ccccc2)c(OS(=O)(=O)c2ccccc2)cc1C` was tested. Which growth did it give?
**A.** 88.1%

**Q.** With `OCCCCc1nccc2c1[nH]c1ccccc12` as the compound, how does the growth read?
**A.** 104%

**Q.** `C=C(C)[C@@H]1CC[C@]2(CNCCO)CC[C@]3(C)[C@H](CC[C@@H]4[C@@]5(C)CCC(N)[C@@](C)(CO)[C@@H]5CC[C@]43C)[C@@H]12` (some centres undefined) was tested. Which growth did it give?
**A.** 38.8%

**Q.** How did the growth turn out when `OC(c1cccc(OCc2ccccc2)c1)c1nnc(-c2ccccc2)o1` (centres undefined) was run?
**A.** 80.9%

**Q.** `Cl.[Pt].[c-]1ccccc1-c1ccccn1.c1ccc(P(c2ccccc2)C([PH+](c2ccccc2)c2ccccc2)[PH+](c2ccccc2)c2ccccc2)cc1` was tested. Which growth did it give?
**A.** -17% (active)

**Q.** For `COc1cc2c(c(OC)c1OC)C(=O)/C(=C/c1cc(C)c(O)c(C)c1)S2`, which growth is on record?
**A.** 54.6%

**Q.** `O=C(Nc1ccccn1)[C@H](O)[C@@H](O)C(=O)N1CCOCC1` was tested. Which growth did it give?
**A.** 106%

**Q.** How did the growth turn out when `CC(C)(C)N1CC(OC(N)=O)C1` was run?
**A.** 96.2%

**Q.** For `O=C(NC1CCOCC1)c1ccc2c(c1)CN(c1ncc(Cc3cccc(-n4cccn4)c3)s1)CC2`, which growth is on record?
**A.** 44.9%

**Q.** Which growth does the source give for `CN1C[C@@H](c2ccc(Cl)cc2)[C@]2(NC(=S)N(c3ccc(F)c(Cl)c3)C2=O)[C@@]12C(=O)NC1C=CC(Cl)=C[C@H]12` (some centres undefined) here?
**A.** -7.71% (active)

**Q.** `CCCN1CCN(c2ccc3nc(-c4ccc5nc(-c6ccc(OCC)c(OCC)c6)[nH]c5c4)[nH]c3c2)CC1` was tested. Which growth did it give?
**A.** 40.5%

**Q.** For `NC(=S)c1csc(CCNC(=O)c2ccccc2)n1`, which growth is on record?
**A.** 97.3%

**Q.** For `CCN(CCO)CC(=O)c1cc(Cl)cc(Cl)c1Cl`, which growth is on record?
**A.** 89.4%

**Q.** For `C=CC(=O)Nc1cccc(C)c1Nc1cc(-c2cccnc2Cc2c(C)c(OC)cc(OC)c2C)ncn1`, which growth is on record?
**A.** 22.8%

**Q.** For `N#Cc1c(NC(=O)c2ccccc2I)sc2c1CCCC2`, which growth is on record?
**A.** 71.6%

**Q.** Which growth does the source give for `C#CC[C@H](N)C(=O)O` here?
**A.** 87.3% [20 µM]

**Q.** `COc1ccc(-n2ncn(CCCCCCn3cnn(-c4ccc(OC)cc4)c3=O)c2=O)cc1` was tested. Which growth did it give?
**A.** 89.4%

**Q.** Which growth does the source give for `CC(C)OC(=O)OCOP(=O)(OCOC(=O)OC(C)C)C1CCCN(O)C1=O` (centres undefined) here?
**A.** 41.7%

**Q.** With `O=C(/C=C/C12c3ccccc3C(c3ccccc31)C1C(=O)N(c3ccc(Cl)cc3)C(=O)C12)c1ccccn1` (centres undefined) as the compound, how does the growth read?
**A.** -53.7% (active)

**Q.** How did the growth turn out when `Cc1ccc(S(=O)(=O)N(CC[C@@H]2C[C@H]2c2cc3ccccc3o2)C(=O)NC2CCCCC2)cc1` was run?
**A.** 110%

**Q.** Which growth does the source give for `COc1cc2c(cc1OC)-c1ccc3cc4c(cc3c1N(CCCN1CCCCC1)C2)OCO4` here?
**A.** 23.2%

**Q.** With `COc1cc2cc(Oc3ccc(NC(=O)Nc4cc(C(F)(F)F)cc(C(F)(F)F)c4)cc3)c(C)nc2cc1OCCN1CCCCC1` as the compound, how does the growth read?
**A.** 42.2%

**Q.** For `CCN(CC)CCOC(=O)Nc1ccccc1Cl`, which growth is on record?
**A.** 82%

**Q.** For `COc1cc(CNC(=O)/C=C/C=C/c2ccc3c(c2)OCO3)ccc1OCc1cn(-c2ccc(Cl)c(Cl)c2)nn1`, which growth is on record?
**A.** -14.7% (active)

**Q.** For `N#C/C=C(\c1ccc([N+](=O)[O-])cc1)n1nnc2cc(Cl)c(Cl)cc21`, which growth is on record?
**A.** 45.2%

**Q.** With `CNC(=O)c1c(NC(=O)c2ccc(C(C)(C)C)cc2)sc2c1CCC(=O)C2` as the compound, how does the growth read?
**A.** -22.3% (active)

**Q.** Which growth does the source give for `CCCCOc1ccc(NC(=O)n2nc(N=NN(C)C)c3ccc(Cl)cc32)cc1` here?
**A.** 93%

**Q.** Which growth does the source give for `CC[C@@H](C[C@H](CCO)c1ccccc1)c1cc2ccccc2o1` here?
**A.** 96.8%

**Q.** How did the growth turn out when `N=c1ccn2c(n1)OC1C(O)C(CO)OC12` (centres undefined) was run?
**A.** 49.2%

**Q.** How did the growth turn out when `Cc1cc(N2CCCCC2)nc(N(CCNc2ccnc3cc(Cl)ccc23)Cc2ccccn2)n1` was run?
**A.** 30.6%

**Q.** With `CCOc1ccc2nc(-c3cccc(OCC(=O)NC(C)C)c3)nc(Nc3ccc(-c4cn[nH]c4)cc3)c2c1` as the compound, how does the growth read?
**A.** -27.9% (active)

**Q.** `C=C1C(=O)O[C@H]2[C@H]1CC/C(Cn1cc(CNCCc3c[nH]c4ccc(Cl)cc34)nn1)=C\CC[C@@]1(C)O[C@@H]21` was tested. Which growth did it give?
**A.** -7.88% (active)

**Q.** With `CS(=O)(=O)c1ccc(-c2nc3cc(Cl)ccc3n2CC(=O)N/N=C/c2ccc(Cl)cc2)cc1` as the compound, how does the growth read?
**A.** 68.1%
